Assay results from PubChem BioAssay (NCATS).
Several values for one entry are separate records, joined by “and”; a condition that tells them apart may be missing. Identical values can stand only once. Results filed as inconclusive are left out. A call without a number means that no potency is given here. More than one record can exist for a structure, and the calls need not agree. Activity calls are given as the source filed them. Unless noted, the call rests on the fitted dose curve; in most records, active means well fitted curve in the direction sought with a large enough effect; inconclusive means small, poorly fitted or top-dose-only effect, or another doubt; inactive means no such curve, though single readings can be large; an effect the other way counts as inactive or inconclusive.

target: Cytochrome P450 2C9 (Homo sapiens) (UniProt P11712); test: qHTS Assay for Inhibitors and Substrates of Cytochrome P450 2C9 (AID 883); conditions: recombinant CYP2C9, luciferin-H luminescence, 60 min; series mostly up to 57.1 µM; further: nearly all actives have a fitted effect of over 60% in size; further: potency means the concentration at half of the fitted maximal effect
Sequence (P11712 whole entry, looked up): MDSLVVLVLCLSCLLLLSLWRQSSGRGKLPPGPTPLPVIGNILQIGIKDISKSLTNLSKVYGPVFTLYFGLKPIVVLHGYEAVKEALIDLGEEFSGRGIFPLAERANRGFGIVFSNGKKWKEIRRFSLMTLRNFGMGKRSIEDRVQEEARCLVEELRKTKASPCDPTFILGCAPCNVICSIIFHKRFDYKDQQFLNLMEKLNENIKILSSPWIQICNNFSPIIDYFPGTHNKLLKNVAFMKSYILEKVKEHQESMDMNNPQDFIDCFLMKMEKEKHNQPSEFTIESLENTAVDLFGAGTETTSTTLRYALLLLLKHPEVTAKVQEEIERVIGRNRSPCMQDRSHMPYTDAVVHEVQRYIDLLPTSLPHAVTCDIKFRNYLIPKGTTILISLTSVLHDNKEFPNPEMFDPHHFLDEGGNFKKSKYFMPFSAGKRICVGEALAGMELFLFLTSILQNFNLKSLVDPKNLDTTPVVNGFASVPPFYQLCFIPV
In short: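 Human CYP2C9 (10nM) with Luciferin-H at 100uM (its KM) in 25mM KPO4; compound preincubated 10 min at 37C, then NADPH regeneration for 60 min at 37C. Luciferin read by luminescence after detection reagent; normalized to 57uM sulphaphenazole as full inhibition.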

| SMILES | Potency |
| --- | --- |
| Cc1nc2sccn2c(=O)c1CCN1CCC(=C(c2ccccc2)c2ccc(F)cc2)CC1 | 31.6 µM (active) |
| N=c1ccn2c(n1)O[C@H]1[C@H](O)[C@@H](CO)O[C@H]12 | inactive |
| COc1ccccc1N1CCN(CCN(C(=O)c2ccc(I)cc2)c2ccccn2)CC1 | inactive |

target: Cytochrome P450 3A4 (Homo sapiens) (UniProt P08684); test: qHTS Assay for Inhibitors and Substrates of Cytochrome P450 3A4 (AID 884); conditions: recombinant CYP3A4, Luciferin-PPXE luminescence; series mostly up to 57.1 µM; further: nearly all actives have a fitted effect of over 50% in size
Sequence (P08684 whole entry, looked up): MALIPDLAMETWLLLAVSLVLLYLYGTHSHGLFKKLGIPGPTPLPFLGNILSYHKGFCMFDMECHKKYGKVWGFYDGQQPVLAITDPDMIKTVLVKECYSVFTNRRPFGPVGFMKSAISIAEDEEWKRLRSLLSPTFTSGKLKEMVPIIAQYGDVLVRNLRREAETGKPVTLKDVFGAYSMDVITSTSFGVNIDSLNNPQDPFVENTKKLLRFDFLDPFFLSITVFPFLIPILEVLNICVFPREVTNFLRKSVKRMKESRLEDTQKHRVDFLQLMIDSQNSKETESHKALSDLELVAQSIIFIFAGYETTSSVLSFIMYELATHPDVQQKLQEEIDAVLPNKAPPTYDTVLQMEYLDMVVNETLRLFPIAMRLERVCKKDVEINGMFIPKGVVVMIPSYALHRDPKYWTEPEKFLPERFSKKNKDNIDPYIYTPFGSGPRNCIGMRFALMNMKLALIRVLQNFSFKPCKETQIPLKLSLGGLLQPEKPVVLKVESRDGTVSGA
In short: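 Luminescent readout of luciferin produced by CYP3A4 (20 nM) dealkylation of Luciferin-PPXE, 25 uM (its KM). NADPH-driven reaction ran 60 min at RT after 10 min compound preincubation; data scaled to 57 uM ketoconazole as 100% inhibition.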

| SMILES | Potency |
| --- | --- |
| N=C(N)SCCc1ccc(CCSC(=N)N)cc1 | inactive |
| NCCSSCCN | inactive |
| Cc1nc2sccn2c(=O)c1CCN1CCC(=C(c2ccccc2)c2ccc(F)cc2)CC1 | inactive |
| O=C(O)CC[C@@H](C(=O)O)N1C(=O)c2ccccc2C1=O | inactive |
| NC(N)=NC(=O)c1nc(Cl)c(N2CCCCCC2)nc1N | inactive |

target: Cytochrome P450 3A4 (Homo sapiens) (UniProt P08684); test: qHTS Assay for Activators of Cytochrome P450 3A4 (AID 885); conditions: recombinant CYP3A4, Luciferin-PPXE luminescence, 60 min; series mostly up to 57.1 µM; further: nearly all actives have a fitted effect of over 65% in size
In short: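 Luminescent readout of luciferin formed from 25 uM Luciferin-PPXE (KM level) by 20 nM CYP3A4 in 200 mM KPO4, with 60 min NADPH-driven reaction at room temperature after 10 min compound exposure. Ketoconazole (57 uM) defined 100% inhibition.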

| SMILES | Potency |
| --- | --- |
| CN(C)c1nc(N)c(C(=O)N=C(N)N)nc1Cl | inactive |
| O=C(Nc1cccc(C(=O)Nc2ccc(S(=O)(=O)O)c3cc(S(=O)(=O)O)cc(S(=O)(=O)O)c23)c1)Nc1cccc(C(=O)Nc2ccc(S(=O)(=O)O)c3cc(S(=O)(=O)O)cc(S(=O)(=O)O)c23)c1 | inactive |
| CCCN(CC1CC1)c1nc(C)nc(Nc2c(Cl)cc(Cl)cc2Cl)c1Cl | inactive |
| Cc1cc(NC(=O)Nc2ccc3c(ccn3C)c2)sn1 | inactive |
| NCCNC(=O)c1ncsc1-c1cccc(F)c1 | inactive |
| COC1=C(OC)C(=O)c2ccccc2C1=O | inactive |
| CN1CCc2cc(NC(=O)Nc3cccnc3)ccc21 | inactive |
| COc1cccc(C(=O)NCCN2CCN(c3ccc(Cl)cc3)CC2)c1 | inactive |
| C[N+](C)(CCCCCC[N+](C)(C)CCCN1C(=O)c2cccc3cccc(c23)C1=O)CCCN1C(=O)c2cccc3cccc(c23)C1=O | inactive |
| CCCCCCCC/C=C\CCCCCCCC(=O)NCCO | inactive |
| COc1cc2c(CCNC(C)=O)c[nH]c2cc1Cl | inactive |
| NC[C@@H]1O[C@H](C23CC4CC(CC(C4)C2)C3)Cc2c1ccc(O)c2O | inactive |
| Ic1ccc(N2CCN(Cc3c[nH]c4ncccc34)CC2)cc1 | inactive |
| N#C/C(=C\c1ccc(O)c(O)c1)C(=O)c1ccc(O)c(O)c1 | inactive |
| COc1ccccc1CNCCCCCCNCCCCCCCCNCCCCCCNCc1ccccc1OC | inactive |
| CC(C)(C=O)Cc1cc(C(C)(C)C)c(O)c(C(C)(C)C)c1 | inactive |

target: Cytochrome P450 2D6 (Homo sapiens) (UniProt P10635); test: qHTS Assay for Inhibitors and Substrates of Cytochrome P450 2D6 (AID 891); conditions: recombinant CYP2D6, luciferin-ME EGE luminescence; series mostly up to 57.1 µM; further: nearly all actives have a fitted effect of over 60% in size; further: potency means the concentration at half of the fitted maximal effect;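 on activity change, negative = inhibition: luciferin methyl ether substrate demethylated by CYP2D6 with NADPH regeneration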
Sequence (P10635 whole entry, looked up): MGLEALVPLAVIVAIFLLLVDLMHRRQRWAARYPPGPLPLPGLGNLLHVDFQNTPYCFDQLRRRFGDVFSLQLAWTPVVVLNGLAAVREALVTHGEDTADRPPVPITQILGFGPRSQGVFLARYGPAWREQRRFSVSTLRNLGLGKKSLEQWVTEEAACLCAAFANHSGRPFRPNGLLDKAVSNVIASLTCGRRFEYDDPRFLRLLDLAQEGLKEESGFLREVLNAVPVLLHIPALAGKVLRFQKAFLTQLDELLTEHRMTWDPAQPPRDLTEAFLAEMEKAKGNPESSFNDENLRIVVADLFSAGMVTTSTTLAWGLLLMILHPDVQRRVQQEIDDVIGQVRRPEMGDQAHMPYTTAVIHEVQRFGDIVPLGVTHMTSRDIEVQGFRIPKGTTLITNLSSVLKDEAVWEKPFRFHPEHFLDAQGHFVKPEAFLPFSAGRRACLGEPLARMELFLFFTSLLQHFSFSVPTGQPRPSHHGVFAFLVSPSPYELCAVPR
In short: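 Luminescent read-out of luciferin formed by 5 nM human CYP2D6 demethylating 30 uM Luciferin-ME EGE (Km level) over 60 min at room temperature after NADPH regeneration addition. Data normalized to full inhibition by 1.43 uM quinidine.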

| SMILES | Potency | activity change, negative = inhibition |
| --- | --- | --- |
| CCCN(CC1CC1)c1nc(C)nc(Nc2c(Cl)cc(Cl)cc2Cl)c1Cl | inactive and 1.58 µM (active) | – |
| Cc1nc2sccn2c(=O)c1CCN1CCC(=C(c2ccccc2)c2ccc(F)cc2)CC1 | 7.94 µM (active) | – |
| CC(C)Cc1ccc([C@H](C)C(=O)O)cc1 | inactive | – |
| CN1[C@@H]2CC[C@H]1CC(OC(c1ccccc1)c1ccccc1)C2 (stereo partly drawn) | 2 µM (active) and 1.26 µM (active) | – |
| N=c1ccn2c(n1)O[C@H]1[C@H](O)[C@@H](CO)O[C@H]12 | inactive | – |
| COc1ccccc1N1CCN(CCN(C(=O)c2ccc(I)cc2)c2ccccn2)CC1 | 3.98 µM (active) | – |
| O=C(O)CC[C@@H](C(=O)O)N1C(=O)c2ccccc2C1=O | – | 21.6% [at 11.4 µM] (inactive) |

test system: not listed separately; test: qHTS Assay for Identification of Small Molecule Antagonists for NFkB Signaling Pathway (AID 895; active means well fitted inhibition curve with a large enough effect in the signal ratio, with a control signal flat, not every such curve was filed as active; the % refers to the signal ratio); conditions: NFkB beta-lactamase reporter cells, FRET ratio 460/530, stimulated with 10 pM TNF alpha; series mostly up to 38.3 µM
In short: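 ME-180 NFkB-bla cells (beta-lactamase under NFkB response element), plated overnight, treated with compound then 10 pM TNF alpha (about EC50) for 5 hrs at 37 C. LiveBLAzer FRET read at 460/530 nm emission, 405 nm excitation.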

| SMILES | Potency |
| --- | --- |
| N=C(N)SCCc1ccc(CCSC(=N)N)cc1 | inactive |
| C[N+]1(C)CCC(OC(=O)C(c2ccccc2)c2ccccc2)CC1 | inactive |
| CC(=O)SCC[N+](C)(C)C | inactive |
| NCCSSCCN | inactive |
| Cc1cc(NC(=O)Nc2ccc3c(ccn3C)c2)sn1 | inactive |
| COc1cc(OC)c(/C=C2/C(=O)Nc3ccccc32)c(OC)c1 | inactive |
| COc1cccc(C(=O)NCCN2CCN(c3ccc(Cl)cc3)CC2)c1 | inactive |
| Cn1c(=O)c2[nH]c(-c3ccccc3)nc2n(C)c1=O | inactive |
| N#C/C(=C\c1ccc(O)c(O)c1)C(=O)c1ccc(O)c(O)c1 | inactive |
| COc1ccccc1CNCCCCCCNCCCCCCCCNCCCCCCNCc1ccccc1OC | inactive |
| O=c1[nH]c2cc(Cl)c(Cl)cc2[nH]c1=O | inactive |
| NC(N)=NC(=O)c1nc(Cl)c(N2CCCCCC2)nc1N | inactive |
